Most compounds without a hit are left out; they make up all but 11% or so of the library.
Luciferase inh = Photinus pyralis luciferase inhibition. 76,000 tested, 2.5% active. purified P. pyralis luciferase, luminescence, biochemical. P08659. Potency, µM (highest dose often 115 µM), actives largely listed as inhibitors; further: nearly all actives have a fitted effect of over 65% in size
Target sequence (P08659 whole entry, looked up): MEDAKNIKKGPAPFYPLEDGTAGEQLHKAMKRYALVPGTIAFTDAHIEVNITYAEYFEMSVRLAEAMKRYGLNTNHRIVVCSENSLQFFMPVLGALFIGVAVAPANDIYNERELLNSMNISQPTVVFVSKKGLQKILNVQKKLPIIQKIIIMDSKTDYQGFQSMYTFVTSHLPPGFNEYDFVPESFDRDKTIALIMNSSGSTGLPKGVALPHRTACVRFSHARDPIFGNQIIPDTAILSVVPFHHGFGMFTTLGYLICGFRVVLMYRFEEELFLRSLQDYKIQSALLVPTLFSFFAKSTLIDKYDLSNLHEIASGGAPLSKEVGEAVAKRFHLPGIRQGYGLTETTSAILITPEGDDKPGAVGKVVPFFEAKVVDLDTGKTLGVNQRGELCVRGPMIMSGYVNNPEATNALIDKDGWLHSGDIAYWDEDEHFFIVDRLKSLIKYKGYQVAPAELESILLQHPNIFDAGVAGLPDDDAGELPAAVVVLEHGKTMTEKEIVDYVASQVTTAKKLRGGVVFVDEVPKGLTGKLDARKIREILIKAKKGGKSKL
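FLuc 10nM, D-luciferin 10uM, ATP 10uM, Mg acetate 10mM, Tris acetate pH 7.5, Tween/BSA; cpd qHTS; enzyme added last; CCD luminescence.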
HEK293 tox = kills HEK 293 cells | 94,000 tested, 6.6% active | HEK 293 viability, ATP luminescence (CellTiter-Glo), 48-72 h | AID 1345083 | Potency, µM (doses to about 115 µM), inactives show at the top dose activity change, negative = cytotoxicity, hits mostly inhibitors; further: nearly all actives have a fitted effect of over 60% in size
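Pintool-delivered compounds were incubated with HEK 293 cells (250 cells/well) at 37 degree Celsius for 48 or 72 hr. ATP-dependent luminescence (CellTiter-Glo) then reported remaining viable cells.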
hNpr1 antagonist = blocks ANP-stimulated signaling of human Npr1 receptor | P16066 | HEK293 hNpr1 GloSensor cGMP, ANP-stimulated luminescence | Potency, µM (top dose mostly 46.3 µM), without a hit: at the top dose activity change, negative = inhibition, most hits filed as inhibitors | 76,000 tested, 1.6% active | AID 1347048; calls by dose curve; further: nearly all actives have a fitted effect of over 60% in size
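Compound pre-incubated 30 min at room temperature on GloSensor-loaded HEK293 cells stably carrying hNpr1 and the pGS-40F cGMP biosensor. Stimulation uses hNppA at 0.1 nM final; luminescence is taken at baseline and 20 min post-agonist.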
3T3 cytotox = cytotoxic compounds in NIH 3T3 cells. NIH 3T3 viability, CellTiter-Glo ATP luminescence, 48-72 h. Potency, µM (highest dose often 96.7 µM), without a hit: at the highest dose activity change, negative = cytotoxicity, hits mostly inhibitors. AID 1345082. 94,000 tested, 4.3% active; further: nearly all actives have a fitted effect of over 55% in size
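NIH 3T3 cells at 400 cells/well received 23 nL of compound by pintool and were incubated 48 or 72 h at 37 °C. Viability was read as ATP-coupled CellTiter-Glo luminescence.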
* hit, by the source's call; i = inactive; u = inconclusive; x = no result shown; [ ] = remark or other dose. Unless noted, the call rests on the fitted dose curve; in most records, active means well fitted curve in the direction sought with a large enough effect; inconclusive means small, poorly fitted or top-dose-only effect, or another doubt; inactive means no such curve, though single readings can be large; an effect the other way counts as inactive or inconclusive. On the % scale 0 is the no-effect control and ±100 the full control effect; potency means the concentration at half of the fitted maximal effect.

SMILES	Luciferase inh	HEK293 tox	hNpr1 antagonist	3T3 cytotox
CCc1noc(-c2cccn3c(CNC(=O)c4cccc(F)c4)nnc23)n1	i	-8%	-13%	-5%
OCC1CN(c2ncccn2)CC12CCN(Cc1cccc3[nH]ccc13)CC2 (stereo unspecified)	i	79µM*	-11%	u
COc1ccccc1-c1ccc2c(C(=O)N(C)C)nn(C)c2n1	x	-7%[172 µM]	x	1%[138 µM]
Cc1ccccc1Oc1ncccc1CNC(=O)c1ccc2c(c1)OCO2	i	-11%	-2%	u
O=C(NC1CCCC1)N1CC(Oc2ccccc2-c2nc(-c3ccccc3)no2)C1	i	u	-18%	32µM*
CC(C)NC(=O)N1CCC2(CC1)CN(C(=O)c1cccc3[nH]ccc13)Cc1ccccc1O2	x	u	x	-13%
CCN1CC(c2nc(-c3ccc(-n4nc(C)cc4N)cc3)no2)CCC1=O (stereo unspecified)	i	u	2%	u
O[C@@H]1C[C@@H](c2nc(-c3ccncc3)no2)N(C2CCCCC2)C1	i	-6%[172 µM]	6%[70.6 µM]	-4%[138 µM]
Cc1c(CN2CCOc3ccc(C(=O)NCc4ccccc4F)cc3C2)cnn1C	i	u	u	-10%
CCc1ccccc1NC(=O)Cn1c(-c2ccc(F)cc2)nc(C)cc1=O	i	-2%	-1%	-21%
COc1ccc(CNc2cc3c(cn2)CN(Cc2ccccc2)CCN3)cc1OC	i	63µM*	0%[70.6 µM]	40µM*
O=C(NCc1cccc(Cl)c1)c1nc2cccnc2n(CCc2ccccc2)c1=O	x	35µM*	x	u
Cc1ccc(C2Cn3nnc(C(=O)N4CCC(C(=O)NC5CCCCCC5)CC4)c3CO2)cc1 (stereo unspecified)	u	u	-12%	-26%
COc1ccc(Nc2ccc3c(n2)CN(Cc2ccccc2)C(=O)CO3)cn1	i	79µM*	-24%[70.6 µM]	u
O=C(C1CCC1)N1CCC(N2CC(OCC3CC3)C23CCCCC3)CC1 (stereo unspecified)	i	-6%	1%	-19%
COc1ccccc1C(=O)NC1CCN(c2ccc3nnc(C4CC4)n3n2)CC1	x	u	x	-23%
CC(C)C[C@@H]1N[C@H](C(=O)NCCOc2ccccc2)Cc2cn(C)c3cccc1c23	i	40µM*	-22%[70.6 µM]	32µM*
O=C1COc2ccc(-c3ccc(F)c(Cl)c3)nc2CN1Cc1nc2ccccc2s1	i	50µM*	-10%	u
COc1ccc(F)cc1-c1ccc(CN2CCC(NC(=O)c3cccc(Cl)c3)C2)cc1 (stereo unspecified)	x	22µM*	x	22µM*
O=C(N[C@H]1CCN2C(=O)c3cc(Br)ccc3NC(=O)[C@@H]2C1)c1ccco1	i	u	2%[70.6 µM]	89µM*
COCCOCC(=O)N1CCC2(CC1)NCCc1c2[nH]c2ccc(OC)cc12	i	i	14%	i
COCCCn1c(=O)c(C(=O)N2CCN(C(=O)c3ccc(F)cc3)CC2)nc2cccnc21	x	i	x	-3%
O=C(NCc1ccc(-c2cnc3c(Oc4ccccc4)nccn23)cc1)c1cccc(O)c1	i	u	u	u
CC(C)c1ccc(OCC(=O)c2ccc3c(c2)N(CCCC(=O)N2CCOCC2)C(=O)CO3)cc1	u	32µM*	-18%	32µM*
CC(=O)N1CCN(c2nc3c(s2)CC(C(=O)Nc2ccc(F)c(Cl)c2)CC3)CC1 (stereo unspecified)	i	7.9µM*	u	20µM*
SMILES	Luciferase inh	HEK293 tox	hNpr1 antagonist	3T3 cytotox
N#Cc1ccc(CN2CCCCCCNC(=O)[C@@H]3C[C@@H](C(=O)N4CCc5ccccc5C4)C[C@@H]32)cc1	i	u	-14%	u
COc1ccc(OCc2nc(C3CN(C(=O)Cc4c[nH]c5ccccc45)C3)no2)cc1	i	45µM*	u	u
COc1cccc([S+](=O)([O-])N2CCC3(CC2)C(=NC2CCCCC2)NC(=O)N3c2cc(F)cc(F)c2)c1	x	-21%	x	u
Cc1nn(-c2ccccc2)c2c1C(C)N(CC1CN([S+](=O)([O-])c3c(C)noc3C)C1)C2=O (stereo unspecified)	x	u	x	-12%
COc1ccccc1CNC(=O)[C@@H]1Cc2c[nH]c3cccc(c23)[C@H](CC(C)C)N1	i	35µM*	-20%[70.6 µM]	28µM*
Cc1ccc(S(=O)(=O)N2CCC(OC3CCN(Cc4ccccc4)CC3)CC2)cc1C	i	u	-22%	35µM*
O=C(c1ccco1)N1CC(Oc2ccccc2-c2nc(-c3ccccc3)no2)C1	u	25µM*	-21%	32µM*
C=C(C)CN(C)C(=O)c1cc(CN2CCC(Cc3ccccc3)CC2)on1	i	89µM*	-4%	-28%
OC[C@@H]1CN(c2ccc(-c3nc(-c4cccc(C(F)(F)F)c4)no3)cn2)C[C@H]1CO	i	u	-23%	-30%
O=C(NCCN1C(=O)C2(CCCCC2)C1c1ccccc1)C1CCC1 (stereo unspecified)	x	-4%	x	-5%
CC(C)C(=O)Nc1cc(-c2ccccn2)nn1-c1ccccc1	x	-22%[172 µM]	x	-30%[138 µM]
Cc1nc(C)c(C(=O)N2CCC(Oc3ccc(-c4noc(C5CC5)n4)cc3)C2)s1 (stereo unspecified)	i	20µM*	u	u
COCc1ccc2c(c1)c(OC(C)(C)C(=O)NC1CCC(O)CC1)nn2Cc1ccccc1 (stereo unspecified)	i	-31%	-2%	40µM*
COc1cccc(-c2cc(-c3c(C)noc3C)c3cncn3c2)c1OC	i	79µM*	0%[70.6 µM]	u
Cc1ccc(-c2cccc(CN3CCCC3C(=O)NCC(F)F)c2)cc1Cl (stereo unspecified)	x	40µM*	x	u
O=C(NCC1CCCCC1)C1CN(c2ccnc3ccnn23)C1	x	25µM*	x	-27%
O=C(c1ccco1)N1CCc2c(nc(-c3ccc(F)cc3)[nH]c2=O)C1	i	3%	-12%	u
O[C@@H]1C[C@@H](c2nc(-c3ccc4c(c3)OCO4)no2)N(CC2CCCCC2)C1	u	89µM*	-5%[70.6 µM]	89µM*
COC(=O)NCCNC(=O)c1cccc(-c2ccsc2)c1	x	-17%[172 µM]	x	-16%[138 µM]
Cc1ccc(-c2cc(N3CCCN(C(=O)Cc4ccccc4Cl)CC3)n[nH]2)cc1C	u	u	-3%	40µM*
COCc1nc(-c2ccc(OC3CCN(C(=O)c4sc(C)nc4C)C3)cc2)no1 (stereo unspecified)	i	u	-15%	-20%
